From the supplement of paper PMC10849652
The full data set covers some 7,900 targets. This sample favours those with a hit. About 0.6% of all pairs of compound and target were hits.

Key:
Experiment in all cases: log2 fold change, soluble protein after heating vs DMSO (PISA); higher = thermal stabilisation; K562 cells, 10 uM, 30 min; active = over 0.2 and 3.5 SD of the protein, either way, in both replicates (recomputed)
[1] = compound: NC(=O)Nc1cc(-c2cccc(F)c2)sc1C(=O)N[C@H]1CCCNC1
How it was run: (§1)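 Aliquots of K562 cells (2×10^6 cells/mL) treated with 10 μM compound for 30 min were heated for 3 min over 48°C-58°C. After pooling and extraction in PBS with 0.5% NP-40 at 4°C, soluble protein from a 21,000xg, 90 min spin was quantified by TMTpro 16plex LC-MS/MS with channel sums equalised. Thermal stability is expressed against control samples, from duplicates, as a log2 fold change.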

[2] = compound: NC(=O)c1cnc(N[C@@H]2CCCC[C@@H]2N)nc1Nc1cccc(-n2nccn2)c1
How it was run: as §1

[3] = compound: NC1(c2ccc(-c3nc4ccn5c(=O)[nH]nc5c4cc3-c3ccccc3)cc2)CCC1
How it was run: as §1

[4] = compound: NCC(=O)Nc1ccc(-n2nc(C(F)(F)F)cc2-c2ccc3c(ccc4ccccc43)c2)cc1
How it was run: as §1

entinostat = compound: Nc1ccccc1NC(=O)c1ccc(CNC(=O)OCc2cccnc2)cc1 [entinostat]
How it was run: as §1

vorinostat = compound: O=C(CCCCCCC(=O)Nc1ccccc1)NO [vorinostat]
How it was run: as §1

citarinostat = compound: O=C(CCCCCCNC(=O)c1cnc(N(c2ccccc2)c2ccccc2Cl)nc1)NO [citarinostat]
How it was run: as §1

silmitasertib = compound: O=C(O)c1ccc2c(c1)nc(Nc1cccc(Cl)c1)c1ccncc12 [silmitasertib]
How it was run: as §1

[5] = compound: O=C1NC(=O)C(c2cnc3ccccn23)=C1c1cn2c3c(cc(F)cc13)CN(C(=O)N1CCCCC1)CC2
How it was run: as §1

[6] = compound: c1cc(OCCN2CCCCC2)cc(-c2n[nH]c3ccc(-c4nnc[nH]4)cc23)c1
How it was run: as §1

Measured: log2 fold change

KIF1B isoform 4 (UniProt O60333)
inactive: [1] 0.043 | [2] -0.059 | [3] -0.16 | [4] -0.03 | entinostat 0.011 | vorinostat 0.063 | citarinostat 0.054 | silmitasertib 0.009 | [5] -0.037 | [6] -0.062

MAPK12 (UniProt P53778)
active: [5] 0.348
inactive: [1] -0.076 | [2] -0.095 | [3] -0.09 | [4] 0.014 | entinostat 0.012 | vorinostat 0.08 | citarinostat 0.046 | silmitasertib -0.006 | [6] 0.018

MAGEC2 (UniProt Q9UBF1)
inactive: [1] 0.013 | [2] -0.037 | [3] -0.021 | [4] -0.004 | entinostat -0.009 | vorinostat 0.032 | citarinostat 0.029 | silmitasertib 0.057 | [5] 0.089 | [6] -0.09

MGST1 (UniProt P10620)
inactive: [1] -0.025 | [2] -0.024 | [3] -0.035 | [4] 0.163 | entinostat 0.031 | vorinostat 0.027 | citarinostat -0.065 | silmitasertib 0.036 | [5] -0.086 | [6] 0.122

LSR (UniProt Q86X29)
Sequence of UniProt Q86X29 (Q86X29 whole entry, looked up): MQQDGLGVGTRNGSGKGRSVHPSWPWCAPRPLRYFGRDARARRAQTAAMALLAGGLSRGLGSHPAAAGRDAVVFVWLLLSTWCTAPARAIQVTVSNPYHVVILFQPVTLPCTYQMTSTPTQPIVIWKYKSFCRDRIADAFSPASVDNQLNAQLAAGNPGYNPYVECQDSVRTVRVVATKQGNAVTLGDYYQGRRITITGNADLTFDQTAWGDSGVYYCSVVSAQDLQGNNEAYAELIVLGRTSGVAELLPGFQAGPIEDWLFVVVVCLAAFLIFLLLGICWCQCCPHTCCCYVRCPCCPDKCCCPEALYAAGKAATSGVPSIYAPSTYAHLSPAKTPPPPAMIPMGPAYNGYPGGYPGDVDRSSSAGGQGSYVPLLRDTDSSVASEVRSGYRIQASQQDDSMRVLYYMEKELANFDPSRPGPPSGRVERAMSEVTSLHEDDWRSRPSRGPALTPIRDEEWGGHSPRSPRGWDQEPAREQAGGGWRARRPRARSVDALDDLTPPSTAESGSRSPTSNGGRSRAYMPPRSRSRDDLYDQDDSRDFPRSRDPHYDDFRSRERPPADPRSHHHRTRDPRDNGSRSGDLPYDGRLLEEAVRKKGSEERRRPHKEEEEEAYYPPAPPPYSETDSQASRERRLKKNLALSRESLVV
inactive: [1] -0.135 | [2] 0.066 | [3] 0.066 | [4] 0.039 | entinostat -0.054 | vorinostat -0.027 | citarinostat 0.006 | silmitasertib -0.036 | [5] 0.03 | [6] -0.012

INTS7 (UniProt Q9NVH2)
Sequence of UniProt Q9NVH2 (Q9NVH2 whole entry, looked up): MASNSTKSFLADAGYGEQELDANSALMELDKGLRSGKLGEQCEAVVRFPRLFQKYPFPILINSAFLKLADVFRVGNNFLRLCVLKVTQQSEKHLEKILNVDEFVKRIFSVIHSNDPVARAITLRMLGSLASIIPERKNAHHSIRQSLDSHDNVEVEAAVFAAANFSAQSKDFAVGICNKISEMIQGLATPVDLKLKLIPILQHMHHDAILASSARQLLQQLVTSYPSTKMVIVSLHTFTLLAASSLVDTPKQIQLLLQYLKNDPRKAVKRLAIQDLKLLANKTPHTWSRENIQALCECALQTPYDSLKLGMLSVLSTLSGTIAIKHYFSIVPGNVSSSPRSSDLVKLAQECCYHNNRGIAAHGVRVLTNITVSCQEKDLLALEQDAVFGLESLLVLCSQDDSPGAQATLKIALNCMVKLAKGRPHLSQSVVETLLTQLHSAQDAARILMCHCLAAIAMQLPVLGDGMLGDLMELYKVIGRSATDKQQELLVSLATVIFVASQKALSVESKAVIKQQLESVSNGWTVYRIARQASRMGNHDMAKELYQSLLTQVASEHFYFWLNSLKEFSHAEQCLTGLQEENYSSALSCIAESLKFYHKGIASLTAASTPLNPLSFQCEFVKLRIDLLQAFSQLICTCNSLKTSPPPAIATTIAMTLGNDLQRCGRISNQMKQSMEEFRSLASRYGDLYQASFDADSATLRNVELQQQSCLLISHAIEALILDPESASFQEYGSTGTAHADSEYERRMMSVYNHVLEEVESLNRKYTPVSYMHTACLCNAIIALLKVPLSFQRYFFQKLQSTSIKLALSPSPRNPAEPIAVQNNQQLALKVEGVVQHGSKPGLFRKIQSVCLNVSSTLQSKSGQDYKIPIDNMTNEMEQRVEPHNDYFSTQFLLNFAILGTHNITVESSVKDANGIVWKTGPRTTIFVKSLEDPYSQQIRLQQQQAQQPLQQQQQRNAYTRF
inactive: [1] -0.076 | [2] 0.037 | [3] 0.001 | [4] -0.045 | entinostat -0.095 | vorinostat 0.049 | citarinostat -0.007 | silmitasertib 0.055 | [5] 0.092 | [6] 0.01

MARCKS (UniProt P29966)
inactive: [1] -0.018 | [2] 0.108 | [3] 0.038 | [4] 0.07 | entinostat -0.074 | vorinostat -0.159 | citarinostat 0.062 | silmitasertib -0.021 | [5] 0.031 | [6] -0.08

MFF (UniProt Q9GZY8)
inactive: [1] -0.098 | [3] -0.125 | [4] -0.102 | entinostat -0.015 | vorinostat 0.006 | citarinostat -0.007 | silmitasertib 0.04 | [5] -0.06 | [6] -0.135
active: [2] -0.224

KRAS isoform 2 (UniProt P01116)
inactive: [1] -0.07 | [2] 0.039 | [3] 0.091 | [4] 0.061 | entinostat -0.015 | vorinostat -0.032 | citarinostat -0.018 | silmitasertib 0.001 | [5] -0.019 | [6] -0.032

LMNB2 (UniProt Q03252)
inactive: [1] 0.079 | [2] -0.077 | [3] 0.068 | [4] -0.09 | entinostat -0.006 | vorinostat -0.047 | citarinostat 0.015 | silmitasertib 0.018 | [5] -0.101 | [6] -0.07

IPO11 isoform 2 (UniProt Q9UI26)
Sequence of UniProt Q9UI26 (Q9UI26 whole entry, looked up): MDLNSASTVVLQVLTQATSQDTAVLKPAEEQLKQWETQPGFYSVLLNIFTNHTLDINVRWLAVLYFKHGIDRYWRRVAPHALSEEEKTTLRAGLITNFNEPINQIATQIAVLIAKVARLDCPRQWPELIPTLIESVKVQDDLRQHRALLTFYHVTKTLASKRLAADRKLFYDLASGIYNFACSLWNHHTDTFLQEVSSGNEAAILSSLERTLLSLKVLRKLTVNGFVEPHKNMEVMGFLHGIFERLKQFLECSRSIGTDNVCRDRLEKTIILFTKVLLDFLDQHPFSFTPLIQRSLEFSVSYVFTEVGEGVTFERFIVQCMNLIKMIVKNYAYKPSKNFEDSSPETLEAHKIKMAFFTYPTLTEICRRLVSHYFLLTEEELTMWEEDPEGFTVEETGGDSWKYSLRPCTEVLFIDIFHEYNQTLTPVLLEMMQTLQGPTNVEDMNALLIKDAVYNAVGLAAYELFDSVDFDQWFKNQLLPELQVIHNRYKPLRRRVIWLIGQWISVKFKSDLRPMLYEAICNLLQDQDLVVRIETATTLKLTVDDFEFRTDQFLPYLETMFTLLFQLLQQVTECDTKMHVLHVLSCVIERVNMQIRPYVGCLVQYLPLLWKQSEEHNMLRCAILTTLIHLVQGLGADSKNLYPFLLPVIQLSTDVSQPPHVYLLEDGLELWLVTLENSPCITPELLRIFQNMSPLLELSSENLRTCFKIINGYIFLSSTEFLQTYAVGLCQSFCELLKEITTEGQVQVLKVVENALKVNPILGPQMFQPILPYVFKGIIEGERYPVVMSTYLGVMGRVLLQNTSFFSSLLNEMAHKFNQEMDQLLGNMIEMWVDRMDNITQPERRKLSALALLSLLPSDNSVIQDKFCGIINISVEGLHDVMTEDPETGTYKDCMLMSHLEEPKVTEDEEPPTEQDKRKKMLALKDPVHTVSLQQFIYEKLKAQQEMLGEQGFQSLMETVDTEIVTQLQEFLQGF
inactive: [1] -0.004 | [2] -0.074 | [3] -0.113 | [4] -0.039 | entinostat 0.022 | vorinostat 0.027 | citarinostat 0.048 | silmitasertib 0.032 | [5] -0.027 | [6] 0.005

MARCKSL1 (UniProt P49006)
inactive: [1] -0.02 | [2] 0.028 | [3] -0.01 | [4] 0.002 | entinostat 0.075 | vorinostat -0.062 | citarinostat 0.162 | silmitasertib -0.115 | [5] -0.035 | [6] 0.089

LTO1 (UniProt Q8WV07)
Sequence of UniProt Q8WV07 (Q8WV07 whole entry, looked up): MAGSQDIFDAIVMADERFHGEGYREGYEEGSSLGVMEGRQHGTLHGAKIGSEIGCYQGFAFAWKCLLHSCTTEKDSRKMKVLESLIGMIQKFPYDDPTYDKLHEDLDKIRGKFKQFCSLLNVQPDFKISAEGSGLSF
inactive: [1] -0.077 | [2] 0.009 | [3] -0.011 | [4] 0.094 | entinostat -0.097 | vorinostat 0.005 | citarinostat 0.044 | silmitasertib 0.158 | [5] -0.015 | [6] -0.126

MEPCE (UniProt Q7L2J0)
inactive: [1] -0.085 | [2] -0.152 | [3] -0.127 | [4] -0.004 | entinostat 0.063 | vorinostat 0.107 | citarinostat 0.005 | silmitasertib 0.02 | [5] -0.019 | [6] 0.026

MAPKAPK2 (UniProt P49137)
inactive: [1] 0.12 | [2] 0.035 | [3] -0.14 | [4] 0.034 | entinostat 0.018 | vorinostat 0.04 | citarinostat 0.058 | silmitasertib 0.06 | [5] -0.128 | [6] -0.006

MIF (UniProt P14174)
inactive: [1] -0.059 | [2] 0.092 | [3] 0.103 | [4] 0.048 | entinostat 0.099 | vorinostat -0.085 | citarinostat -0.013 | silmitasertib 0.036 | [5] -0.196 | [6] 0.063

LGALS8 isoform 2 (UniProt O00214)
inactive: [1] -0.053 | [2] -0.096 | [3] 0.179 | [4] 0.055 | entinostat 0.091 | vorinostat 0.078 | citarinostat 0.051 | silmitasertib 0.147 | [5] 0.121 | [6] -0.129

LONP2 (UniProt Q86WA8)
inactive: [1] 0.094 | [2] 0.024 | [3] -0.279 | [4] 0.041 | entinostat -0.05 | vorinostat -0.006 | citarinostat -0.069 | silmitasertib 0.105 | [5] -0.007 | [6] -0.219

IKZF1 (UniProt Q13422)
Sequence of UniProt Q13422 (Q13422 whole entry, looked up): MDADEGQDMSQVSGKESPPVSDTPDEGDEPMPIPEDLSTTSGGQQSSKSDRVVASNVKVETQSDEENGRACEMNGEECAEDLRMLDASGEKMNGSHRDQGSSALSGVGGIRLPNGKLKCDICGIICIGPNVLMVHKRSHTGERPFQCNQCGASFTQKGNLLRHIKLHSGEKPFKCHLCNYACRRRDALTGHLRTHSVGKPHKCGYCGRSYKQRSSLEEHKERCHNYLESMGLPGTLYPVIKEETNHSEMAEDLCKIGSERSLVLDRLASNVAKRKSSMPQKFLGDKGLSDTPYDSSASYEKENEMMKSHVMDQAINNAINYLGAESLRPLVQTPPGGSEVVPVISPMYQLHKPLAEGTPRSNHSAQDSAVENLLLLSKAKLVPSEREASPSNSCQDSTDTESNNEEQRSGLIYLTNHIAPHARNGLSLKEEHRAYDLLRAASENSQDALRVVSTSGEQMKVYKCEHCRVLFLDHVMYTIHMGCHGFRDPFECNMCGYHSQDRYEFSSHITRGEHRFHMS
inactive: [1] 0.164 | [2] -0.084 | [3] 0.21 | [4] -0.03 | entinostat 0.064 | vorinostat 0.003 | citarinostat 0.019 | silmitasertib -0.202 | [5] 0.004 | [6] -0.061

MFGE8 (UniProt Q08431)
inactive: [1] -0.163 | [2] -0.058 | [3] 0.049 | [4] 0.125 | entinostat -0.082 | vorinostat 0.03 | citarinostat -0.036 | silmitasertib 0.117 | [5] 0.007 | [6] -0.029

KSR1 (UniProt Q8IVT5)
Sequence of UniProt Q8IVT5 (Q8IVT5 whole entry, looked up): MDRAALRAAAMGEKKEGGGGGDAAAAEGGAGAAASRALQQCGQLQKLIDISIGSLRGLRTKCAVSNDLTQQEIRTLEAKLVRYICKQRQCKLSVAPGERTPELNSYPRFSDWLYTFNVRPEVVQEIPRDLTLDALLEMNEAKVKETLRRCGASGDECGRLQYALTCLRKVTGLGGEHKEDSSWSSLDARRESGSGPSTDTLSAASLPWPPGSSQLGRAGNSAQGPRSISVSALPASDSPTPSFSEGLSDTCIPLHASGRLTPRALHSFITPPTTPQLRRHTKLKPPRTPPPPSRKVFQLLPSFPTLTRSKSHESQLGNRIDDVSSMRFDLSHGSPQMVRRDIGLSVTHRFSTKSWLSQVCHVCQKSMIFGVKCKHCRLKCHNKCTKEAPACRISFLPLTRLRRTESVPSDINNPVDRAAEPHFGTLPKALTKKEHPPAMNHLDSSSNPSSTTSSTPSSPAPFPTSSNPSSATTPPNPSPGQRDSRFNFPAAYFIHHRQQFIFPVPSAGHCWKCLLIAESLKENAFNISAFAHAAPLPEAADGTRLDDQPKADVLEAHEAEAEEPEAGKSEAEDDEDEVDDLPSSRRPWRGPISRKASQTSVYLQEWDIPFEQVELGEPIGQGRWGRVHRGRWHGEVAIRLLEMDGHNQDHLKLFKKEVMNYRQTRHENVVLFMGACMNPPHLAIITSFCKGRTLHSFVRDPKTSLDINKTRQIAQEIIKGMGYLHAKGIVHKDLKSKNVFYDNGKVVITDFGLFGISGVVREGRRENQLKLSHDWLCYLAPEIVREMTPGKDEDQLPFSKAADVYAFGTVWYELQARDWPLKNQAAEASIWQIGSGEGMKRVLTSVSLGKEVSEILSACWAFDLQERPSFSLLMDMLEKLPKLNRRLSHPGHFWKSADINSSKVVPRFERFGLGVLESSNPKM
inactive: [1] -0.333 | [2] -0.049 | [3] 0.236 | [4] -0.111 | entinostat 0.044 | vorinostat 0.013 | citarinostat 0.045 | silmitasertib -0.279 | [5] -0.118 | [6] -0.193

MIEF1 (UniProt Q9NQG6)
inactive: [1] -0.001 | [2] -0.14 | [3] -0.215 | [4] -0.034 | entinostat 0.056 | vorinostat 0.019 | citarinostat 0.073 | silmitasertib 0.006 | [5] 0.031 | [6] -0.01

LPIN3 isoform 2 (UniProt Q9BQK8)
Sequence of UniProt Q9BQK8 (Q9BQK8 whole entry, looked up): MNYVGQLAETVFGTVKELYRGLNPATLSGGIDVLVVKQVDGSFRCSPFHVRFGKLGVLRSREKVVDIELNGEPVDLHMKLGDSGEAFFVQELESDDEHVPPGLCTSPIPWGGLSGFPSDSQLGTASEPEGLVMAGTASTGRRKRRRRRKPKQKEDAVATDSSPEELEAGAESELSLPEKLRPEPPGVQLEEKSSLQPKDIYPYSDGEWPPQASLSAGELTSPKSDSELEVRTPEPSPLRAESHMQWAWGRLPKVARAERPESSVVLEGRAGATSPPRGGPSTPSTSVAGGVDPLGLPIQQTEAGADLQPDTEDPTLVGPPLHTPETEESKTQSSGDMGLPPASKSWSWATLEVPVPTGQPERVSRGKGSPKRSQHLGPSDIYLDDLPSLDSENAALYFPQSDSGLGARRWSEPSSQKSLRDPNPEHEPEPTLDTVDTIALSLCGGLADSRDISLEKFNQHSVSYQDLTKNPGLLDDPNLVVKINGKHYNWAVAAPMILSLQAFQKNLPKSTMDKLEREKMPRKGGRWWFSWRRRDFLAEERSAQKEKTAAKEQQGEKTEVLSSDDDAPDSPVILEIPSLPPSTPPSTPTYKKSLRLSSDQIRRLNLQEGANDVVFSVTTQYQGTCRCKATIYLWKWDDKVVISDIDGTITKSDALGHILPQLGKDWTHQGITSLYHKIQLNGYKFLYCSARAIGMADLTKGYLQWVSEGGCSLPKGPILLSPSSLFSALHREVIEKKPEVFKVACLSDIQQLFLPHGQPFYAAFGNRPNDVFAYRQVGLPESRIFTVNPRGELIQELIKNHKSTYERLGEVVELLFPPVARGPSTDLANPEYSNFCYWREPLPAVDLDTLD
inactive: [1] 0.014 | [2] -0.027 | [3] -0.044 | [4] 0.041 | entinostat -0.006 | vorinostat 0.011 | citarinostat 0.001 | silmitasertib -0.116 | [5] -0.054 | [6] -0.142

MICOS13 (UniProt Q5XKP0)
inactive: [1] -0.018 | [2] -0.023 | [3] -0.119 | [4] 0.029 | entinostat 0.041 | vorinostat 0.018 | citarinostat 0.028 | silmitasertib -0.02 | [5] -0.106 | [6] 0.025

IRAK4 (UniProt Q9NWZ3)
active: [1] 0.349 | [3] -0.281
inactive: [2] -0.088 | [4] -0.008 | entinostat 0.053 | vorinostat 0.05 | citarinostat 0.002 | silmitasertib 0.027 | [5] -0.024 | [6] -0.019

MGST3 (UniProt O14880)
inactive: [1] -0.04 | [2] -0.07 | [3] 0.076 | [4] 0.009 | entinostat -0.047 | vorinostat -0.043 | citarinostat -0.005 | silmitasertib -0.011 | [5] -0.025 | [6] -0.056

KIF11 (UniProt P52732)
inactive: [1] -0.096 | [2] -0.075 | [3] -0.001 | [4] -0.067 | entinostat 0.023 | vorinostat 0.099 | citarinostat -0.006 | silmitasertib 0.147 | [5] 0.182 | [6] -0.044
